# From PubChem BioAssay
# Only some compounds are listed: those with a hit (about 3% of all), similar ones and a draw of the others.
# SARS PLpro yeast – qHTS of Yeast-based Assay for SARS-CoV PLP | S. cerevisiae expressing SARS-CoV PLpro, growth rescue | AID 485353, 2010 | Potency, µM (titrated, usually from 32.9 µM), for inactives: at the highest dose activity, positive = growth rescue, most hits filed as activators | hit rate 0.19% among 330,000; calls by dose curve; note: 0% is about no effect; nearly all actives have a fitted effect of over 55% in size
# Sm TGR block – qHTS Assay for the Inhibitors of Schistosoma Mansoni Peroxiredoxins | purified TGR, DTNB reduction, TNB absorbance 405 nm | Potency, µM (highest dose often 114 µM), for inactives: top-dose activity change, negative = inhibition, usual class: inhibitors | hit rate 3% among 360,000 | AID 485364, 2010; active = well fitted inhibition curve with a large enough effect; inconclusive = small, poorly fitted or top-dose-only effect; inactive = no such curve, though single readings can be large or run the other way; note: % is set by controls: 0 for no effect and ±100 for the full control effect; nearly all actives have a fitted effect of over 60% in size
#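 First, TGR (20 nM dispensed) and NADPH were mixed with compound. Second, a 15 min room-temperature incubation followed. Third, further NADPH and then DTNB were added to start the reaction. Finally, TNB absorbance was monitored kinetically.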
# An asterisk follows results filed as active; ? = inconclusive; · = no result given; [ ] = remark or other dose. Potency is the fitted concentration of half-maximal effect.
SMILES,SARS PLpro yeast,Sm TGR block
COC(=O)c1ccc(OCC(O)CN2CCN(C(=O)c3ccco3)CC2)cc1 (stereo not drawn),1%,-13%
COC(=O)[C@]1(C)C[C@H]1[C@H](NP(=O)(c1ccccc1)c1ccccc1)c1ccccc1,1%,-14%
Cc1ccc(-c2ccc(/C=C3/NC(=O)NC3=O)o2)cc1[N+](=O)[O-],3%,-11%
COc1ccc([C@]23Cc4cc(C#N)ccc4C(O2)C2=C(CC4(CCCCC4)OC2=O)O3)cc1,-2%[6.58 µM],?
Nc1c(NCCN2CCCCC2)c2ccccc2oc1=O,1%,28µM*
CC(C)c1nnc(N2C(=O)c3oc4ccccc4c(=O)c3C2c2cccc(O)c2)s1 (stereo not drawn),·,5%
CC(=O)N(c1ccc(Cl)cc1)c1cn(C(C)=O)c2ccccc12,0%,7%
O=C1CC(c2ccco2)c2ccc3ccccc3c2N1 (stereo not drawn),4%,45µM*
COc1ccc(NC2CC(=O)N(c3cc([N+](=O)[O-])ccc3C)C2=O)cc1 (stereo not drawn),-1%,40µM*
COc1ccc(NS(=O)(=O)c2c(C)nc3scc(C)n3c2=O)cc1,·,8%
CCc1ccc(NC(=O)CSC2=Nc3ccccc3C3=NC(CC(=O)NCc4cccs4)C(=O)N23)cc1 (stereo not drawn),·,4%
CC(=O)NC(c1ccccc1)c1cc([N+](=O)[O-])c2cccnc2c1O (stereo not drawn),2%,-9%
Cc1c(NS(=O)(=O)c2ccccc2)cc(Cl)c(O)c1C,?,3.5µM*
CCOc1cc(C#N)c(-n2nnc3c(sc4nc(C)cc(C)c43)c2=O)cc1OCC,·,0%
CCc1nnc(SCC(=O)N(CC)c2ccccc2)c2cc3oc(C)cc3n12,·,0%
CCOc1ccc(NC(=O)CCc2nc3cccnc3n2Cc2ccc(OC)cc2)cc1,·,1%
COC(=O)c1ccc(C2Nc3cccc4cccc(c34)N2)cc1,-3%,?
CCCNC(=O)c1ccc(S(=O)(=O)c2ccc(OC)cc2)c([N+](=O)[O-])c1,-3%,2.2µM*
CCCCNC(=O)C1CCCN(S(=O)(=O)CCC)C1 (stereo not drawn),·,16%
COc1ccc(NC(=O)C(=O)NCc2ccco2)c(OC)c1,·,-1%
COc1ccc(CNC(=O)C2CCN(c3nnc(-n4c(C)ccc4C)s3)CC2)c(OC)c1,·,-27%
O=C(Nc1ccccc1)C1Cc2ccccc2CN1C(=O)c1ccco1 (stereo not drawn),-2%,40µM*
CN=C(C)c1c(O)c2ccccc2oc1=O,-18%,5%
O=S(=O)(NC(=S)NC1CCCCC1)c1cccs1,-2%,25µM*
O=C(Cn1cc(SCc2ccc(F)cc2)c2ccccc21)N1CCCCCC1,·,3%
SMILES,SARS PLpro yeast,Sm TGR block
CCOC(=O)c1c(Nc2ccc(C)cc2)nnc(-c2ccccc2)c1-c1ccccc1,·,8%
O=C(NCc1ccco1)C1CCCN(S(=O)(=O)c2ccc(-n3cnnn3)cc2)C1 (stereo not drawn),1%,20µM*
O=C1C2C3C=CC(CC3)C2C(=O)N1c1ccc([N+](=O)[O-])cc1 (stereo not drawn),-5%,20µM*
CCOC(=O)c1sc2nc(CC(=O)OC)nc(NCC(=O)OC)c2c1C,5%,3%
CCN(CC)CCCNC(=O)CCCn1c(=O)[nH]c2ccc(Br)cc2c1=O,·,0%
O=c1[nH]c(=O)n(Cc2ccccc2)c(O)c1C=NCCN1CCNCC1,11%,35µM*
Cc1ccc(-n2c(O)c(C=NCc3ccco3)c(=O)[nH]c2=S)cc1C,0%,10µM*
COc1ccc(NC(=O)CCS(=O)(=O)c2ccc3nc(C)sc3c2)cc1Cl,·,2%
CCN1C(=O)[C@H]2[C@@H](c3ccc(-c4ccc(OC)cc4)c(OC)c3)N[C@@](CC(C)C)(C(=O)OC)[C@H]2C1=O,0%,·
CCN1CCSc2ccc(C(=O)NC(C)c3ccccc3)cc21 (stereo not drawn),·,-4%
Brc1ccc(-c2ccc(C3Nc4cccc5cccc(c45)N3)o2)cc1,-27%,35µM*
O=C(COC(=O)c1nc(Cl)c(Cl)c(Cl)c1Cl)c1ccc[nH]1,-13%,20µM*
Cc1ccc(Cl)c(NC(=O)CSc2cccc[n+]2[O-])c1Cl,3%,·
O=C(NCC(c1cccnc1)N1CCc2ccccc21)c1cccc(Br)c1 (stereo not drawn),·,-10%
Cc1cc(C)nc(SC2CC(=O)N(c3ccc(Br)cc3)C2=O)n1 (stereo not drawn),-4%,50µM*
O=C(C1=C[C@H](c2ccccc2)C[C@H](OCCCCO)O1)N1CCOCC1,-1%,45µM*
CCOC(=O)Cn1c(=O)n(CC2CCCO2)c2nc(-c3ccc(C)cc3)nc(C(N)=O)c21 (stereo not drawn),·,-2%
O=C(Nc1ccc2oc(-c3cccnc3)nc2c1)c1cccnc1,-2%,-22%
Cc1ccc(CNC(=O)C(C)n2c(=O)cc(-c3ccccc3)c3c(C)nn(C)c32)cc1 (stereo not drawn),·,3%
CN(C)S(=O)(=O)c1cccc2c1C(=O)c1ccccc1C2=O,10%,25µM*
